In the supplement of paper PMC8975748:
Counter-ions that a name gives are not always drawn.

Test system: Saccharomyces cerevisiae BY4741 SeMeCo community
Assay: z-score of subpopulation abundance vs DMSO median, subpopulation auxotrophic for LUM; higher = larger share of this subpopulation than in DMSO controls
Conditions: 10 µM; 24 h; SM minimal medium; subpopulation (auxotrophy): LUM
Procedure: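 Fluorescent four-plasmid SeMeCo (self-establishing metabolically cooperating S. cerevisiae BY4741 community; plasmids pH-mRuby2, pL-mWasabi, pU-eCFP, pM-TagRFP657) was grown 24 h in minimal SM medium with each Selleck FDA-approved drug at 10 µM in 384-well plates. Cells were fixed and imaged by high-content confocal microscopy. For each auxotrophic subpopulation (and the prototroph), a z-score gives the deviation from the DMSO vehicle-control population median.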

Point of comparison: `C=C(C)[C@H]1Cc2c(ccc3c2O[C@@H]2COc4cc(OC)c(OC)cc4[C@@H]2C3=O)O1` [Rotenone (Barbasco)], “z-score of subpopulation abundance” value -0.01. Against it:
- COc1cc2c(cc1OC)C1CC(=O)C(CC(C)C)CN1CC2 (centres undefined) [Tetrabenazine (Xenazine)] — higher, 0.67
- CN(C)C(=O)Oc1cccc([N+](C)(C)C)c1 [Neostigmine Bromide] — higher, 0.02
- CN(C)[C@@H]1C(=O)C(C(N)=O)=C(O)[C@@]2(O)C(=O)C3=C(O)c4c(O)cccc4[C@@](C)(O)[C@H]3C[C@@H]12 [Tetracycline HCl] — lower, -0.52
- COC(=O)C1=CCCN(C)C1 [Arecoline HBr] — higher, 0.07
- CN1C(=O)COc2c(C(=O)NC3CN4CCC3CC4)cc(Cl)cc21 (centres undefined) [Azasetron HCl] — lower, -0.38
- Oc1cc(Cl)ccc1Oc1ccc(Cl)cc1Cl [Triclosan] — higher, 0.02
- CC(=O)O[C@H]1C[C@@H]2CC[C@@H]3[C@H](CC[C@@]4(C)[C@H]3C[C@H]([N+]3(C)CCCCC3)[C@@H]4OC(C)=O)[C@@]2(C)C[C@@H]1[N+]1(C)CCCCC1 [Pancuronium dibromide] — lower, -0.96
- CN1[C@@H]2CC[C@H]1C[C@@H](OC(=O)C(CO)c1ccccc1)C2 (some centres undefined) [Atropine sulfate monohydrate] — higher, 0.28
- CCC1=C[C@H]2CN3CCc4c([nH]c5ccccc45)[C@](C(=O)OC)(C2)[C@H]13 [Catharanthine] — lower, -0.3
- C[N+]1(C)[C@@H]2C[C@@H](OC(=O)[C@H](CO)c3ccccc3)C[C@H]1[C@@H]1O[C@@H]12 [Methscopolamine] — higher, 0.43
- CCN(C)C(=O)Oc1cccc([C@H](C)N(C)C)c1 [Rivastigmine] — lower, -0.27
- CN1c2ccccc2C(NCCCCCCC(=O)O)c2ccc(Cl)cc2S1(=O)=O (centres undefined) [Tianeptine sodium] — higher, 0.15
- O=c1cccc2n1C[C@@H]1CNC[C@H]2C1 [Cytisine] — lower, -0.47
- CC[C@H]1[C@@H]2C[C@H]3[C@@H]4N(C)c5ccccc5[C@]45C[C@@H]([C@@H]2[C@H]5O)N3[C@@H]1O [Ajmaline] — lower, -0.35
- COc1ccc(C(CN(C)C)C2(O)CCCCC2)cc1 (centres undefined) [Venlafaxine] — higher, 0
- C[C@@H]1CC[C@H]2[C@@H](C)C(=O)O[C@@H]3O[C@@]4(C)CC[C@@H]1[C@]32OO4 [Artemisinin] — lower, -0.97
- CC(=O)OCC1=C(C(=O)O)N2C(=O)C(N)C2SC1 (centres undefined) [7-Aminocephalosporanic acid] — lower, -0.51
- O=[N+]([O-])C(Br)(CO)CO [Bronopol] — lower, -0.07
- NCCc1c[nH]c2ccc(O)cc12 [Serotonin HCl] — lower, -0.88
- CN(C)[C@@H]1C(=O)C(C(N)=O)=C(O)[C@@]2(O)C(=O)C3=C(O)c4c(O)ccc(Cl)c4[C@@](C)(O)[C@H]3C[C@@H]12 [Chlortetracycline HCl] — lower, -0.67
- N[C@@H]1C[C@H]1c1ccccc1 [Tranylcypromine (2-PCPA) HCl] — lower, -0.84
- CCOC(=O)Nc1ccc(NCc2ccc(F)cc2)cc1N [Retigabine] — lower, -0.25
- CN[C@@H]1[C@@H](O)[C@@H](O[C@@H]2[C@@H](O)[C@H](O[C@H]3O[C@H](CN)CC[C@H]3N)[C@@H](N)C[C@H]2N)OC[C@]1(C)O.CN[C@@H]1[C@@H](O)[C@@H](O[C@@H]2[C@@H](O)[C@H](O[C@H]3O[C@H]([C@@H](C)N)CC[C@H]3N)[C@@H](N)C[C@H]2N)OC[C@]1(C)O.CN[C@@H]1[C@@H](O)[C@@H](O[C@@H]2[C@@H](O)[C@H](O[C@H]3O[C@H]([C@@H](C)NC)CC[C@H]3N)[C@@H](N)C[C@H]2N)OC[C@]1(C)O [Gentamicin Sulfate] — lower, -0.47
- C=CC[C@]1(O)CC[C@H]2[C@@H]3CCC4=CC(=O)CCC4=C3C=C[C@@]21C [Altrenogest] — lower, -0.14
- CC[C@@H](C(N)=O)N1CCCC1=O [Levetiracetam] — lower, -0.55
- CN(C)[C@@H]1C(=O)C(C(N)=O)=C(O)[C@@]2(O)C(=O)C3=C(O)c4c(O)cccc4[C@@](C)(O)[C@H]3[C@H](O)[C@@H]12 [Oxytetracycline Dihydrate] — higher, 0.01
- Cc1cc(C(C#N)c2ccc(Cl)cc2)c(Cl)cc1NC(=O)c1cc(I)cc(I)c1O (centres undefined) [Closantel] — higher, 0.43
- COc1ccc2c(c1)[C@]13CCCC[C@@H]1[C@H](C2)N(C)CC3 [Dextromethorphan hydrobromide hydrate] — lower, -0.51
- CC[C@H]1CN2CC[C@]3(C(=O)Nc4ccccc43)[C@@H]2C[C@@H]1/C(=C\OC)C(=O)OC [Rhynchophylline] — lower, -0.36
- COc1ccc2c3c([nH]c2c1)C(C)=NCC3 [Harmaline] — lower, -4.96
- C[CH2][Hg][S]c1ccccc1C(=O)[O-].[Na+] [Thimerosal] — higher, 21
- CC[N+](C)(CC)CCOC(=O)C(O)(c1ccccc1)c1ccccc1 [Methylbenactyzine Bromide] — lower, -1.06
- CC(NC(C)(C)C)C(=O)c1cccc(Cl)c1 (centres undefined) [Amfebutamone (Bupropion) HCl] — lower, -0.86
